Results reported in PubChem BioAssay AID1159580 (chemical genetic matrix, 2015).
Screen size: about 5,500 compounds; about 2,000 (36%) were called active. Another 18% or so got no clear call; they are omitted. Cut-off read from the data, not from the text of the source: active = normalized growth mostly below about 0.91 (no sharp cut-off); inconclusive = no clear call, values can overlap the other calls; inactive = mostly above about 0.92. Some of the results follow.

Experiment: chemical genetic growth profiling, strain panel (AID 1159580);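 note: tested at 20 µM; growth read once vehicle control cultures reached saturation at 30 °C; 1 = growth at the plate median or of vehicle wells; lower values mean less growth of the strain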
Conditions: growth OD

Measured: normalized growth

C[C@](N)(Cc1ccc(O)c(O)c1)C(=O)O
inactive: S. cerevisiae deletion strains, locus YJR075W, strain HOC1, hits give low values 1.01 | S. cerevisiae deletion strains, locus YKL009W, strain mrt4, hits give low values 0.97 | S. cerevisiae deletion strains, locus YKL068W, hits give low values 0.997 | S. cerevisiae deletion strains, locus YKL085W, strain MDH1 (second series), hits give low values 0.983 | S. cerevisiae deletion strains, locus YKL085W, strain MDH1, hits give low values 0.983 | S. cerevisiae deletion strains, locus YKL160W, strain elf1, hits give low values 0.927 | S. cerevisiae deletion strains, locus YKL190W, strain CNB1, hits give low values 0.951 | S. cerevisiae deletion strains, locus YKR001C, strain vps1, hits give low values 0.979 | S. cerevisiae deletion strains, locus YKR026C, strain gcn3, hits give low values 0.986 | S. cerevisiae deletion strains, locus YKR091W, strain srl3, hits give low values 0.972 | S. cerevisiae deletion strains, locus YLL001W, strain dnm1, hits give low values 0.914 | S. cerevisiae deletion strains, locus YLL026W, hits give low values 0.984 | S. cerevisiae deletion strains, locus YLL041C, strain sdh2, hits give low values 0.994 | S. cerevisiae deletion strains, locus YLR027C, strain aat2, hits give low values 0.983 | S. cerevisiae deletion strains, locus YLR039C, strain RIC1, hits give low values 0.975 | S. cerevisiae deletion strains, locus YLR058C, strain SHM2, hits give low values 0.979 | S. cerevisiae deletion strains, locus YLR102C, strain apc9, hits give low values 1 | S. cerevisiae deletion strains, locus YLR113W, strain HOG1, hits give low values 1 | S. cerevisiae deletion strains, locus YLR221C, strain rsa3, hits give low values 0.911 | S. cerevisiae deletion strains, locus YLR258W, strain gsy2, hits give low values 0.959 | S. cerevisiae deletion strains, locus YLR262C, strain YPT6 (second series), hits give low values 0.892 | S. cerevisiae deletion strains, locus YLR262C, strain YPT6, hits give low values 0.878 | S. cerevisiae deletion strains, locus YLR268W, strain sec22, hits give low values 1.06 | S. cerevisiae deletion strains, locus YLR320W, strain mms22, hits give low values 0.944 | S. cerevisiae deletion strains, locus YLR330W, strain CHS5, hits give low values 0.982 | S. cerevisiae deletion strains, locus YLR342W, strain FKS1 (second series), hits give low values 0.861 | S. cerevisiae deletion strains, locus YLR342W, strain FKS1, hits give low values 0.967 | S. cerevisiae deletion strains, locus YLR357W, strain rsc2, hits give low values 0.92 | S. cerevisiae deletion strains, locus YLR370C, strain arc18, hits give low values 0.945 | S. cerevisiae deletion strains, locus YLR371W, strain rom2, hits give low values 0.983 | S. cerevisiae deletion strains, locus YLR384C, strain iki3, hits give low values 0.981 | S. cerevisiae deletion strains, locus YLR418C, strain cdc73, hits give low values 1 | S. cerevisiae deletion strains, locus YML016C, strain PPZ1, hits give low values 0.957 | S. cerevisiae deletion strains, locus YML032C, strain rad52, hits give low values 1.01 | S. cerevisiae deletion strains, locus YML120C, strain ndi1, hits give low values 0.915 | S. cerevisiae deletion strains, locus YML124C, strain tub3, hits give low values 0.993 | S. cerevisiae deletion strains, locus YMR058W, strain fet3, hits give low values 0.944 | S. cerevisiae deletion strains, locus YMR078C, strain ctf18, hits give low values 0.99 | S. cerevisiae deletion strains, locus YMR125W, strain sto1, hits give low values 0.941 | S. cerevisiae deletion strains, locus YMR129W, hits give low values 0.985 | S. cerevisiae deletion strains, locus YMR205C, strain PFK2, hits give low values 0.983 | S. cerevisiae deletion strains, locus YMR223W, strain ubp8, hits give low values 0.938 | S. cerevisiae deletion strains, locus YMR231W, strain pep5, hits give low values 0.988 | S. cerevisiae deletion strains, locus YMR263W, strain SAP30, hits give low values 1 | S. cerevisiae deletion strains, locus YMR307W, strain GAS1, hits give low values 0.765 | S. cerevisiae deletion strains, locus YNL067W, strain RPL9B, hits give low values 0.979 | S. cerevisiae deletion strains, locus YNL071W, strain lat1, hits give low values 0.978 | S. cerevisiae deletion strains, locus YNL128W, strain TEP1, hits give low values 0.896 | S. cerevisiae deletion strains, locus YNL153C, strain GIM3, hits give low values 1.01 | S. cerevisiae deletion strains, locus YNL183C, strain NPR1, hits give low values 0.976 | S. cerevisiae deletion strains, locus YNL233W, strain BNI4, hits give low values 0.972 | S. cerevisiae deletion strains, locus YNL248C, strain rpa49, hits give low values 0.979 | S. cerevisiae deletion strains, locus YNL250W, strain rad50, hits give low values 0.982 | S. cerevisiae deletion strains, locus YNL271C, strain bni1, hits give low values 0.989 | S. cerevisiae deletion strains, locus YNL298W, strain CLA4, hits give low values 0.999 | S. cerevisiae deletion strains, locus YNL307C, strain MCK1, hits give low values 0.996 | S. cerevisiae deletion strains, locus YNL322C, strain KRE1 (second series), hits give low values 0.96 | S. cerevisiae deletion strains, locus YNL322C, strain KRE1, hits give low values 0.984 | S. cerevisiae deletion strains, locus YNR049C, strain mso1, hits give low values 0.969 | S. cerevisiae deletion strains, locus YNR052C, strain pop2, hits give low values 0.991 | S. cerevisiae deletion strains, locus YOL012C, strain htz1 0.552 | S. cerevisiae deletion strains, locus YOL147C, strain pex11, hits give low values 0.989 | S. cerevisiae deletion strains, locus YOR001W, strain rrp6, hits give low values 1.02 | S. cerevisiae deletion strains, locus YOR061W, strain CKA2, hits give low values 0.938 | S. cerevisiae deletion strains, locus YOR069W, strain VPS5, hits give low values 0.991 | S. cerevisiae deletion strains, locus YOR070C, strain gyp1, hits give low values 0.988 | S. cerevisiae deletion strains, locus YOR080W, strain dia2, hits give low values 0.956 | S. cerevisiae deletion strains, locus YOR083W, strain WHI5, hits give low values 0.919 | S. cerevisiae deletion strains, locus YOR106W, strain vam3, hits give low values 0.885 | S. cerevisiae deletion strains, locus YOR136W, strain idh2, hits give low values 0.99 | S. cerevisiae deletion strains, locus YOR144C, strain elg1, hits give low values 1.01 | S. cerevisiae deletion strains, locus YOR184W, strain ser1, hits give low values 0.998 | S. cerevisiae deletion strains, locus YOR231W, strain MKK1, hits give low values 1.03 | S. cerevisiae deletion strains, locus YOR265W, strain rbl2, hits give low values 0.956 | S. cerevisiae deletion strains, locus YOR270C, strain vph1, hits give low values 0.965 | S. cerevisiae deletion strains, locus YOR316C, strain cot1, hits give low values 1 | S. cerevisiae deletion strains, locus YPL051W, strain arl3, hits give low values 0.947 | S. cerevisiae deletion strains, locus YPL055C, strain LGE1, hits give low values 0.915 | S. cerevisiae deletion strains, locus YPL078C, strain atp4, hits give low values 0.947 | S. cerevisiae deletion strains, locus YPL106C, strain sse1, hits give low values 0.882 | S. cerevisiae deletion strains, locus YPL240C, strain hsp82, hits give low values 0.979 | S. cerevisiae deletion strains, locus YPL241C, strain CIN2, hits give low values 0.966 | S. cerevisiae deletion strains, locus YPL256C, strain CLN2, hits give low values 1.08 | S. cerevisiae deletion strains, locus YPR119W, strain clb2, hits give low values 0.993 | S. cerevisiae deletion strains, locus YPR141C, strain kar3, hits give low values 0.987 | S. cerevisiae deletion strains, locus YPR163C, strain tif3, hits give low values 1 | S. cerevisiae deletion strains, locus YPR167C, strain met16, hits give low values 0.997 | S. cerevisiae deletion strains, strain wtn01, hits give low values 1.01
active: S. cerevisiae deletion strains, locus YNL209W, strain ssb2, hits give low values 0.891 | S. cerevisiae deletion strains, locus YOL006C, strain TOP1, hits give low values 0.529 | S. cerevisiae deletion strains, locus YOR290C, strain snf2, hits give low values 0.86 | S. cerevisiae strains, strain wild type, hits give low values 0.9
